{"source": "ChEMBL document CHEMBL3988442", "about": "“University of Dundee, Small-Polar-MMV Screening Library” (2021)", "note": "About 13,000 (27%) of roughly 48,000 compounds showed an effect of 50% or more. The list shows a part of the results.", "data": [{"system": "Wolbachia pipientis", "experiment": "Anti-Wolbachia Cell-Based Screen", "format": "functional", "parameters": "scale not given: in the data most compounds retested in dose-response had high values", "settings": "5 µM", "units": {"Percent Effect": "%"}, "values": [{"smiles": "CCOc1ccccc1C(=O)NS(=O)(=O)c1ccc2c(c1)OCCCO2", "Percent Effect": -4.596}, {"smiles": "Cc1csc(C2(NCc3nc(-c4ccco4)no3)CCCC2)n1", "Percent Effect": -16}, {"smiles": "CCCn1cc(C(=O)NC(CC(=O)O)c2ccccc2F)c(C)n1", "note": "(centres undefined)", "Percent Effect": -6.071}, {"smiles": "CCc1nc(CN2CCCN(Cc3cnn(C)c3)CC2)no1", "Percent Effect": -7.215}, {"smiles": "c1cc2c(cc1-c1noc3c1CN(C1CCSCC1)CC3)OCO2", "Percent Effect": -0.3794}, {"smiles": "Cc1nc(C)n(CC2CCCN(CCCS(=O)(=O)N(C)C)C2)n1", "note": "(centres undefined)", "Percent Effect": -11.1}, {"smiles": "COc1cc(OC)cc(C2CCN(CC(=O)NCC(F)(F)F)C2)c1", "note": "(centres undefined)", "Percent Effect": -9.174}, {"smiles": "COCc1nn(C)c2c1CCN(Cc1cnn(C)c1)C2.O=C(O)C(F)(F)F", "Percent Effect": -18.26}, {"smiles": "CC(C)C1CN(S(=O)(=O)N(C)C)CCCN1Cc1ccc(F)cc1", "note": "(centres undefined)", "Percent Effect": 3.4}, {"smiles": "CC(C)=CCN1CCC(c2nccn2Cc2cscn2)CC1", "Percent Effect": 3.314}, {"smiles": "CN(Cc1coc(-c2ccccc2)n1)CC1CCCN1c1cccnn1", "note": "(centres undefined)", "Percent Effect": 26.49}, {"smiles": "CN1CC(C(=O)NCCc2ccc3c(c2)OCO3)CC1=O", "note": "(centres undefined)", "Percent Effect": 94.15}, {"smiles": "CC(=O)N1CCCN(Cc2csc(C)n2)c2ccccc21", "Percent Effect": 0.8232}, {"smiles": "Cn1cnc(S(=O)(=O)NCC2(O)CCc3ccccc32)c1", "note": "(centres undefined)", "Percent Effect": -54.8}, {"smiles": "Nc1cc(N2CCCC(Cc3ccc(F)cc3F)(C(=O)O)C2)ncn1", "note": "(centres undefined)", "Percent Effect": -0.2204}, {"smiles": "O=C(O)C(F)(F)F.c1cncc(C2CC3(CCN(c4cnccn4)CC3)c3ccccc32)c1", "note": "(centres undefined)", "Percent Effect": 23.08}, {"smiles": "O=C(CCc1ccco1)Nc1cccc(S(=O)(=O)C(F)F)c1", "Percent Effect": 1.803}, {"smiles": "CCCn1cc2c(C(F)F)cc(SCC(=O)O)nc2n1", "Percent Effect": 93.6}, {"smiles": "CSc1ccc(C(CNC(C)=O)N2CCc3sccc3C2)cc1", "note": "(centres undefined)", "Percent Effect": 95.64}, {"smiles": "CS(=O)(=O)CCNC(=O)N(Cc1ccoc1)C1CCCCC1", "Percent Effect": -12.04}, {"smiles": "CCc1nsc(N2CCN(C(=O)COc3ccccc3)CC2)n1", "Percent Effect": -3.89}, {"smiles": "O=C(Cn1cccn1)NCC1(c2ccccc2)CC1", "Percent Effect": 8.498}, {"smiles": "O=C(c1cccc2c1OCO2)N1CCCCC1Cn1cccn1", "note": "(centres undefined)", "Percent Effect": -4.366}, {"smiles": "Cn1ccnc1CCNC(=O)C1CCCN(Cc2cccc(F)c2)C1", "note": "(centres undefined)", "Percent Effect": -2.372}, {"smiles": "O=C(CN1CCC(c2cccc(F)c2)C1)NCC(F)(F)F", "note": "(centres undefined)", "Percent Effect": -23.91}, {"smiles": "CCCN(Cc1cnn(C)c1)S(=O)(=O)c1cccc(F)c1C#N", "Percent Effect": 103.9}, {"smiles": "CCOC(=O)Cn1cnc2nc3n(c2c1=O)CCC3", "Percent Effect": -20.3}, {"smiles": "O=C(O)C(F)(F)F.O=C(O)C(F)(F)F.c1csc(CN2CCO[C@H]3[C@H](OCCN4CCCC4)CC[C@@H]32)n1", "Percent Effect": 6.605}, {"smiles": "CCN(CC)CCn1cnc(-c2ccccc2)c1-c1cnn(CC)c1", "Percent Effect": 8.592}, {"smiles": "Cc1cc(CN2CCC3(CC2)COC(COCC2CC2)C3)no1.O=C(O)C(F)(F)F", "note": "(centres undefined)", "Percent Effect": 95.48}, {"smiles": "O=C(Cc1ccccc1Cl)NCCN1CCC(c2cccs2)CC1", "Percent Effect": 167.3}, {"smiles": "O=C(CCNCc1cccc(O)c1)N1CCc2sccc2C1", "Percent Effect": 2.464}, {"smiles": "COc1ccc(/C=C/CN2C[C@H]3CC[C@@H]2CN(S(=O)(=O)N(C)C)C3)cc1", "Percent Effect": 13.82}, {"smiles": "C=Cn1ncc(CN2CCc3nc(-c4ccncc4)nc(O)c3C2)c1C", "Percent Effect": 95.82}, {"smiles": "Cc1ccc(OCC(O)CNC(=O)C2(c3ccc(F)cc3)CC2)cc1", "note": "(centres undefined)", "Percent Effect": -8.798}, {"smiles": "CCN(Cc1noc(CC(C)C)n1)Cc1ccccc1OCC(=O)O", "Percent Effect": 3.118}, {"smiles": "COc1cc(F)ccc1N1CCN(Cc2nc(C)c(C)o2)CC1", "Percent Effect": -8.318}, {"smiles": "CCNC(=O)N1C[C@@H]2OCC(=O)N(Cc3cccnc3)[C@@H]2C1", "Percent Effect": -2.175}, {"smiles": "Cc1cc(C)n(CC2CCCN2C(=O)CCc2cscn2)n1", "note": "(centres undefined)", "Percent Effect": -3.871}, {"smiles": "CCOC1CCN(CC(=O)Nc2oc(C)c3c(C)n[nH]c(=O)c23)CC1", "Percent Effect": -5.173}, {"smiles": "COCCn1c2c(ccc1=O)CCN(C(=O)Cc1ccsc1)CC2", "Percent Effect": 97.29}, {"smiles": "CC1c2ncc(Cn3cccn3)n2CCN1S(=O)(=O)C1CC1", "note": "(centres undefined)", "Percent Effect": 92.87}, {"smiles": "COCc1ccc(C(=O)N2CCN(CC3CC3)[C@@H]3CS(=O)(=O)C[C@@H]32)o1", "Percent Effect": -14.33}, {"smiles": "CCC(C)n1cnc(S(=O)(=O)N(C)c2cccnc2N(C)C)c1", "note": "(centres undefined)", "Percent Effect": 2.284}, {"smiles": "COc1ccccc1CC(=O)NS(=O)(=O)c1ccc(C#N)cc1", "Percent Effect": 90.41}, {"smiles": "NC(=O)N1CCCC(C(=O)NCCOc2ccc(F)c(F)c2)C1", "note": "(centres undefined)", "Percent Effect": -0.02905}, {"smiles": "Cc1ncc2c(n1)CN(Cc1noc(C3CC3)n1)CC2", "Percent Effect": 2.312}, {"smiles": "CC(C)c1cc(C(=O)O)nc2[nH]c(=O)[nH]c(=O)c12", "Percent Effect": 113.5}, {"smiles": "Cc1noc(CCCC(=O)NC(C)c2ccccn2)n1", "note": "(centres undefined)", "Percent Effect": -13.35}, {"smiles": "CC(=O)N1CCC2(CC1)C(=O)N(c1ccc(C)nc1)CCN2CC(C)C", "Percent Effect": -6.199}, {"smiles": "O=C(CN1CCC(Nc2ncccn2)CC1)Nc1ccccc1", "Percent Effect": -0.5486}, {"smiles": "Cc1ccoc1C(=O)N1CCO[C@H]2[C@H](OCc3ccncc3)CC[C@@H]21", "Percent Effect": 96.45}, {"smiles": "Cc1nc(C2CCN(S(=O)(=O)c3ccc4c(c3)CCO4)CC2)n[nH]1", "Percent Effect": 0.09354}, {"smiles": "CCNC(=O)c1ccc(CNCc2c(C)nn(C)c2N(C)C)cc1", "Percent Effect": 0.7448}, {"smiles": "CS(=O)(=O)NCc1ncn2c1CN(C(=O)CC1CCCC1)CCC2", "Percent Effect": -15.27}, {"smiles": "Cc1ccc(N2CCc3sc(C(=O)N4CCOCC4)cc32)nn1", "Percent Effect": 84.11}, {"smiles": "COc1ccccc1N1CCC(CNC(=O)N(C)Cc2ccco2)C1", "note": "(centres undefined)", "Percent Effect": 0.07203}, {"smiles": "Cc1nc(C)n(CC2CN(c3ccc(C#N)cn3)CCO2)n1", "note": "(centres undefined)", "Percent Effect": -2.345}, {"smiles": "Cc1ccsc1C(=O)N1Cc2ncn(C)c2C(COCC2CC2)C1.O=C(O)C(F)(F)F", "note": "(centres undefined)", "Percent Effect": 46.58}, {"smiles": "CCn1ncc2c1CN(CCc1cccc(Cl)c1)CC2COC.O=C(O)C(F)(F)F.O=C(O)C(F)(F)F", "note": "(centres undefined)", "Percent Effect": 128.6}, {"smiles": "CCCc1n[nH]c(C2CN(C(=O)CCCn3cccn3)CCO2)n1", "note": "(centres undefined)", "Percent Effect": -7.162}, {"smiles": "CN(Cc1cnn(C)c1)C(=O)c1ccc(=O)n(Cc2ccccc2)n1", "Percent Effect": 97}, {"smiles": "CC(C)C(C)NC(=O)Nc1ccc(CS(=O)(=O)C(C)C)cc1", "note": "(centres undefined)", "Percent Effect": 98.92}, {"smiles": "COc1ccccc1OCc1cc(C(=O)NC[C@@H]2CCCN2)n[nH]1", "Percent Effect": -26.39}, {"smiles": "CN(C)Cc1noc2c1CN(C(=O)c1ccncc1)CC2.O=C(O)C(F)(F)F.O=C(O)C(F)(F)F", "Percent Effect": -9.47}, {"smiles": "Cc1cccc(-c2noc([C@@H]3C[C@@H](O)CN3C3CCOCC3)n2)c1", "Percent Effect": -7.928}, {"smiles": "CSCC[C@H](N)C(=O)NCc1cc2n(n1)CCCN(C(=O)N(C)C)C2", "Percent Effect": 122.1}, {"smiles": "O=C(c1cscn1)N1CC[C@H]2C[C@H](c3nnc(C4CC4)o3)O[C@@H]2C1", "Percent Effect": 101.5}, {"smiles": "CCc1ocnc1C(=O)Nc1ccc2ccn(CCN(C)C)c2c1", "Percent Effect": -13.13}]}]}
